Measurements: PubChem BioAssay (NCATS)
Inconclusive results are not listed. Active and inactive are the calls of the source. Calls follow the shape of the dose curve; as a rule, active = well fitted inhibition curve with a large enough effect; inconclusive = small, poorly fitted or top-dose-only effect; inactive = flat fitted curve, though single readings scatter.

Each molecule was assayed on HaCat (assay: Cytotoxic Profiling of Annotated Libraries Using Quantitative High-Throughput Screening (AID 1296008; also: nearly all actives have a fitted effect of over 60% in size)). Conditions: Five cell lines viability, CellTiter-Glo ATP luminescence, 48-72 h; max response: stronger effect = lower value.
How it was run: (§1)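 Cytotoxicity was measured as CellTiter-Glo ATP luminescence, read after 10 min at room temperature. Compound treatment of the cells lasted 48 or 72 hr at 37 degrees Celsius in a qHTS format.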
% is scaled to controls: 0 for no effect and ±100 for the full control effect; potency is read from the fitted curve at half-maximal effect.

Row | Compound | max response | outcome
1 | COc1ccc2cc3c(NC(=O)c4ccco4)nn(C)c3nc2c1 | -26.7% (inactive) | 
2 | CC(C)=C1C[C@@]2(C)C(=CC1=O)CC[C@@H](OC(=O)/C(C)=C/CO)[C@@H]2C |  | inactive
3 | Cc1[nH]c(/C=C2\C(=O)Nc3ccc(S(=O)(=O)N(C)c4cccc(Cl)c4)cc32)c(C)c1C(=O)N1CCN(C)CC1 |  | inactive
4 | O=S(=O)(Nc1cc(Cl)c(Oc2cnc3ccccc3c2)c(Cl)c1)c1ccc(Cl)cc1Cl |  | inactive
5 | CC(=O)OC(C)(C)/C=C/C(=O)[C@](C)(O)[C@H]1C(O)C[C@@]2(C)[C@@H]3CC=C4[C@@H](C=C(O[C@@H]5O[C@H](CO)[C@@H](O)[C@H](O)[C@H]5O)C(=O)C4(C)C)[C@]3(C)C(=O)C[C@]12C (some centres not stated) |  | inactive
6 | O=C1NC(=O)C(c2cnc3ccccn23)=C1c1cn2c3c(cc(F)cc13)CN(C(=O)N1CCCCC1)CC2 |  | inactive
7 | CC(=O)C1=C(O)C=C2Oc3c(C(C)=O)c(O)c(C)c(O)c3[C@]2(C)C1=O |  | inactive
8 | N#Cc1ccc(O[C@@H]2c3ccccc3C[C@H]2N2CCC[C@@H](N)C2)c(Cl)c1 |  | inactive
9 | Cc1cccc(-c2[nH]ncc2-c2ccnc3ccccc23)n1 |  | inactive
10 | Cc1cc2c(F)c(Oc3ncnn4cc(OCC(C)OC(=O)C(C)N)c(C)c34)ccc2[nH]1 (configuration not stated) |  | inactive

The molecules below were run on NIH3T3 in the same assay as above. Conditions: Five cell lines viability, CellTiter-Glo ATP luminescence, 48-72 h; max response: stronger effect = lower value.
How it was run: as §1

Row | Compound | max response | Potency | outcome
11 | CNC(=O)[C@@H](c1ccccc1)N1CCc2cc(OC)c(OC)cc2[C@@H]1CCc1ccc(C(F)(F)F)cc1 | -22.6% (inactive) |  | 
12 | CC1CCC/C=C/C(=O)c2c(O)cc(O)cc2CC(=O)O1 (configuration not stated) |  | 14.6 µM (active) | 
13 | Cc1cc2c(cc1N1C(=O)c3cccc4c(CCCO)ccc(c34)C1=O)n(C)c(=O)n2C |  | 1.53 µM (active) | 
14 | CCOc1cc(C(C)(C)C)ccc1C1=N[C@@](C)(c2ccc(Cl)cc2)[C@@](C)(c2ccc(Cl)cc2)N1C(=O)N1CCN(CC(=O)N2CCOCC2)CC1 |  | 10.1 µM (active) | 
15 | C=C1C(=O)O[C@@H]2[C@H]1CC(=O)[C@H](C)[C@@](O)(C(=O)/C=C/C)[C@H]2OC(=O)C(C)CC (some centres not stated) |  | 4.04 µM (active) | 
16 | CC(C)=C1C[C@@]2(C)C(=CC1=O)CC[C@@H](OC(=O)/C(C)=C/CO)[C@@H]2C | -20.7% (inactive) |  | 
17 | CC(C)(O)/C=C/C(=O)[C@](C)(O)[C@H]1[C@H](O)C[C@@]2(C)[C@@H]3CC=C4[C@@H](C[C@H](O[C@@H]5O[C@H](CO)[C@@H](O)[C@H](O)[C@H]5O)C(=O)C4(C)C)[C@]3(C)C(=O)C[C@]12C |  |  | inactive
18 | C[C@H](Nc1ncnc2nc[nH]c12)c1cc2cccc(Cl)c2c(=O)n1-c1ccccc1 |  | 4.61 µM (active) | 
19 | C=C1CC2OC(=O)C(=C)C2C(OC(=O)/C(C)=C\C)CC2(C)OC1=CC2=O (configuration not stated) |  | 12.8 µM (active) | 
20 | Cc1cc(Nc2nc(-c3ccccc3)nc3ccccc23)n[nH]1 |  | 9.2 µM (active) | 
21 | Nc1ncnc2c1nc(Cl)n2C1OC2COP(=O)(O)OC2C1O (configuration not stated) |  | 5.8 µM (active) | 
22 | CC(=O)OC(C)(C)/C=C/C(=O)[C@](C)(O)[C@H]1C(O)C[C@@]2(C)[C@@H]3CC=C4[C@@H](C=C(O[C@@H]5O[C@H](CO)[C@@H](O)[C@H](O)[C@H]5O)C(=O)C4(C)C)[C@]3(C)C(=O)C[C@]12C (some centres not stated) |  |  | inactive
23 | Cn1nc(-c2ccc(C(F)(F)F)cc2)nc2c(=O)n(C)c(=O)nc1-2 |  | 1.3 µM (active) | 
24 | O=C(NO)c1cnc(N2CCN(S(=O)(=O)c3ccc4ccccc4c3)CC2)nc1 |  | 2.24 µM (active) | 
25 | Cc1noc(-c2ccc(-c3ccc(CC(=O)O)cc3)cc2)c1NC(=O)O[C@H](C)c1ccccc1Cl |  | 7.31 µM (active) | 
26 | CC(=O)C1=C(O)C=C2Oc3c(C(C)=O)c(O)c(C)c(O)c3[C@]2(C)C1=O |  |  | inactive

Row | Compound | max response | Potency | outcome
27 | COC(=O)C1=COC(O[C@@H]2O[C@H](CO[C@@H]3O[C@H](COC(=O)/C=C\c4ccc(O)cc4)[C@@H](O)[C@H](O)[C@H]3O)[C@@H](O)[C@H](O)[C@H]2O)C2C(CO)=CCC12 (some centres not stated) | -28.7% (inactive) |  | 
28 | COc1cc(C(N)=O)nc(-c2ccccn2)c1O | -4.41% (inactive) |  | 
29 | Cc1nc(C#Cc2ccnc(Cl)c2)c(C)n1-c1ccc(F)cc1 | -10.7% (inactive) |  | 
30 | C=C(C)C(=O)O[C@H]1[C@H]2C(=C)C(=O)O[C@@H]2C[C@@H](C)[C@@H]2O[C@@H]2C(=O)[C@](C)(O)[C@@H]1OC(=O)C(=C)C |  | 3.55 µM (active) | 
31 | C=CC(=O)Nc1cccc(Nc2nc(Nc3ccc(OCCOC)cc3)ncc2F)c1 |  | 5.8 µM (active) | 
32 | CC1CCCC[C@H]2C(=O)C=C[C@H](O)[C@@H]2CC(=O)O1 (some centres not stated) |  | 18.4 µM (active) | 
33 | O=C(Nc1cccnn1)N1CCN(c2nccc(-c3ccc(F)c(F)c3)n2)CC1 | -4.62% (inactive) |  | 
34 | C#CC(=O)N(c1ccc(OC)cc1OC)C(C(=O)NCC(=O)OCC)c1cccs1 (configuration not stated) |  | 0.164 µM (active) | 
35 | Cc1[nH]c2ccc(F)cc2c1-c1nc2c3cccnc3c3ncccc3c2[nH]1 |  | 14.6 µM (active) | 
36 | c1ccc(-c2ccc(CNc3nc(-c4ccccn4)nnc3-c3ccccc3)cc2)cc1 |  | 3.66 µM (active) | 
37 | Cc1cc(C(=O)Nc2cc(Nc3ccc4c(/C=C/c5ccccn5)n[nH]c4c3)ccc2F)n(C)n1 |  | 0.731 µM (active) | 
38 | C=C1C(=O)O[C@@H]2C(OC(=O)/C(C)=C\C)/C(C)=C\C(=O)/C=C(\C)C[C@H](O)[C@@H]12 (some centres not stated) |  | 9.04 µM (active) | 
39 | COC1CC(O[C@H]2CC[C@]3(C)C4CC[C@@]5(C)C(=O)[C@]4(CC[C@@H]3C2)CC[C@@H]5C2=CC(=O)OC2)OC(C)C1OC1OC(COC2OC(CO)C(O)C(O)C2O)C(O)C(O)C1O (some centres not stated) |  |  | inactive
40 | COC1CC(O[C@H]2CC[C@]3(C)C4CC[C@]5(C)C(C6=CC(=O)OC6)=CCC56OC46CC[C@@H]3C2)OC(C)C1O[C@@H]1O[C@H](CO[C@@H]2O[C@H](CO)[C@@H](O)[C@H](O)[C@H]2O)[C@@H](O)[C@H](O)[C@H]1O (some centres not stated) |  |  | inactive
41 | C=C1C(=O)O[C@H]2C3=C(C)CCC[C@]3(C)C(=O)C[C@@H]12 |  | 16.4 µM (active) | 
42 | CN1CCN(C2CCN(C(=O)Nc3cc(Oc4ccc(NC(=O)C5(C(=O)Nc6ccc(F)cc6)CC5)c(F)c4)ccn3)CC2)CC1 |  | 2.59 µM (active) | 
